# Measured values reported in PubChem BioAssay (Tox21).
# “And” between values parts separate entries of the source, which are not always exact repeats. Equal values may be shown once. Records with an inconclusive call do not appear. Where a call stands in place of a potency, no number is given. The source made the active and inactive calls. Unless noted, the call rests on the fitted dose curve.
# Legend:
# [1] = qHTS assay to identify small molecule antagonists of the sonic hedgehog signaling (Shh) pathway (AID 1259369); further: nearly all actives have a fitted effect of over 45% in size; further: potency means the concentration at half of the fitted maximal effect
# Procedure, shortened: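 Conditioned medium drives Shh signalling in 3T3Gli1-Luc cells; compounds in DMSO co-applied, 24hr at 37 C, then luciferase luminescence.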
# [2] = molecular target: Estrogen receptor beta (Homo sapiens) (UniProt Q92731); assay: qHTS assay to identify small molecule agonists of the estrogen receptor beta (ER-beta) signaling pathway (AID 1259377; active means well fitted activation curve with a large enough effect in the signal ratio in the repeat runs, not every such curve was filed as active; the % refers to the signal ratio; further: potency means the concentration at half of the fitted maximal effect)
# Sequence of Estrogen receptor beta (Homo sapiens) (Q92731 whole entry, looked up): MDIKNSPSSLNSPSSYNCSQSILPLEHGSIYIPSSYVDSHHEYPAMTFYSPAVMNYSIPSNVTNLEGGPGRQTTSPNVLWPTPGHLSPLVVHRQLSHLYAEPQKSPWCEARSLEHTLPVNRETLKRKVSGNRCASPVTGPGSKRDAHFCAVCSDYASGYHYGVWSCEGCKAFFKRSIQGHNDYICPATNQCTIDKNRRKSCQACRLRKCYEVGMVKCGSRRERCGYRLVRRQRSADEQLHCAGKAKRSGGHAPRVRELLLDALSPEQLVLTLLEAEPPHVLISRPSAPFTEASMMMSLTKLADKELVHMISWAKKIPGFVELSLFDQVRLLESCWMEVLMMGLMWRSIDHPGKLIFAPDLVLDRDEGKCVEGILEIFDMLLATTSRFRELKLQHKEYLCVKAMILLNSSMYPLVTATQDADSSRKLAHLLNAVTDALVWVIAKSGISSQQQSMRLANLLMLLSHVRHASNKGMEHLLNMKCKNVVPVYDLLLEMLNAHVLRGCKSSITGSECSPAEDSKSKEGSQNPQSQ
# Procedure, shortened: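 Ratiometric beta-lactamase FRET read-out came after 2 h substrate loading at room temperature. It followed 16 h compound treatment at 37C of GripTite HEK293T cells carrying a UAS-bla reporter, plated in 2% charcoal-stripped FBS medium.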
# [3] = qHTS assay to identify small molecule agonists of the androgen receptor (AR) signaling pathway in the presence of an antagonist - cell viability counter screen (AID 1259379; active means well fitted curve in the direction sought with a large enough effect in the repeat runs; an effect the other way counts as inactive or inconclusive; further: nearly all actives have a fitted effect of over 25% in size; further: potency means the concentration at half of the fitted maximal effect)
# Procedure, shortened: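 A CellTiter-Fluor read-out measured viability of MDA-kb2 reporter cells (MMTV promoter with AR and GR response elements). Treatment: nilutamide 3.0uM final with compounds at 15 concentrations, 16 hr, 37C, 0% CO2.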
# [4] = qHTS assay to identify small molecule agonists of the estrogen receptor beta (ER-beta) signaling pathway - cell viability counter screen (AID 1259380; active means well fitted curve in the direction sought with a large enough effect in the repeat runs; an effect the other way counts as inactive or inconclusive; further: nearly all actives have a fitted effect of over 30% in size; further: potency means the concentration at half of the fitted maximal effect)
# Procedure, shortened: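 Cells used were ER-beta-UAS-bla HEK293T in medium with 2% charcoal-stripped FBS. They were treated for 16 hr at 37C. Viability came from CellTiter-Glo luminescence.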
# [5] = qHTS assay to identify small molecule antagonists of the estrogen receptor beta (ER-beta) signaling pathway - cell viability counter screen (AID 1259382; active means well fitted curve in the direction sought with a large enough effect in the repeat runs; an effect the other way counts as inactive or inconclusive; further: nearly all actives have a fitted effect of over 55% in size; further: potency means the concentration at half of the fitted maximal effect)
# Procedure, shortened: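 Agonist-stimulated (1nM E2) ER-beta-UAS-bla HEK293T cells are incubated with library compounds for 16 hr at 37C. Cell viability is then assessed in the reporter-assay wells by adding CellTiter-Glo and reading luminescence after 30 min.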
# [6] = molecular target: Estrogen receptor (Homo sapiens) (UniProt P03372); assay: qHTS assay to identify small molecule agonists of the estrogen receptor alpha (ER-alpha) signaling pathway in the presence of an antagonist (AID 1259383); further: nearly all actives have a fitted effect of over 15% in size; further: potency means the concentration at half of the fitted maximal effect; on activation: top concentration of the series differs between compounds
# Sequence of Estrogen receptor (Homo sapiens) (P03372 whole entry, looked up): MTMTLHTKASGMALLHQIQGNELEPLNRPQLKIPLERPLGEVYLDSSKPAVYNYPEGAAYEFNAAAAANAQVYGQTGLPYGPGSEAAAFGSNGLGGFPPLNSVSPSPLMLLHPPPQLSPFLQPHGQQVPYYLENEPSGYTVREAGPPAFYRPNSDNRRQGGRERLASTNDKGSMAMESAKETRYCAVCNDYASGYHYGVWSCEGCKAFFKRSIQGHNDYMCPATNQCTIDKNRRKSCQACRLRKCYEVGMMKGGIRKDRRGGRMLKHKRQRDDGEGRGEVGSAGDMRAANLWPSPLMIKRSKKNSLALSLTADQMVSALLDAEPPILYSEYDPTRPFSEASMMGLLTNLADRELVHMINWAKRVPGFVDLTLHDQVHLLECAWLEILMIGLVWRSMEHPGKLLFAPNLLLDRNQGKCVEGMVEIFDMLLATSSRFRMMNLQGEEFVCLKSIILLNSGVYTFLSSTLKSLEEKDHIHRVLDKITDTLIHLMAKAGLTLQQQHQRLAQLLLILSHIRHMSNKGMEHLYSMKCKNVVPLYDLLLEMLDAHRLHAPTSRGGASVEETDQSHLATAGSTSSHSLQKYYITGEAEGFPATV
# Procedure, shortened: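 Using VM7Luc4E2 cells seeded 24hr before treatment, antagonist ICI-182,780 (10.0nM final) was added, followed by compounds at 15 concentrations. Plates incubated 22hr; ONE-Glo luminescence quantified reporter activity.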
# [7] = molecular target: Thyrotropin receptor (Homo sapiens) (UniProt P16473); assay: qHTS assay to identify small molecule antagonists of the thyroid stimulating hormone receptor (TSHR) signaling pathway (AID 1259385); further: nearly all actives have a fitted effect of over 20% in size; further: potency means the concentration at half of the fitted maximal effect
# Sequence of Thyrotropin receptor (Homo sapiens) (P16473 whole entry, looked up): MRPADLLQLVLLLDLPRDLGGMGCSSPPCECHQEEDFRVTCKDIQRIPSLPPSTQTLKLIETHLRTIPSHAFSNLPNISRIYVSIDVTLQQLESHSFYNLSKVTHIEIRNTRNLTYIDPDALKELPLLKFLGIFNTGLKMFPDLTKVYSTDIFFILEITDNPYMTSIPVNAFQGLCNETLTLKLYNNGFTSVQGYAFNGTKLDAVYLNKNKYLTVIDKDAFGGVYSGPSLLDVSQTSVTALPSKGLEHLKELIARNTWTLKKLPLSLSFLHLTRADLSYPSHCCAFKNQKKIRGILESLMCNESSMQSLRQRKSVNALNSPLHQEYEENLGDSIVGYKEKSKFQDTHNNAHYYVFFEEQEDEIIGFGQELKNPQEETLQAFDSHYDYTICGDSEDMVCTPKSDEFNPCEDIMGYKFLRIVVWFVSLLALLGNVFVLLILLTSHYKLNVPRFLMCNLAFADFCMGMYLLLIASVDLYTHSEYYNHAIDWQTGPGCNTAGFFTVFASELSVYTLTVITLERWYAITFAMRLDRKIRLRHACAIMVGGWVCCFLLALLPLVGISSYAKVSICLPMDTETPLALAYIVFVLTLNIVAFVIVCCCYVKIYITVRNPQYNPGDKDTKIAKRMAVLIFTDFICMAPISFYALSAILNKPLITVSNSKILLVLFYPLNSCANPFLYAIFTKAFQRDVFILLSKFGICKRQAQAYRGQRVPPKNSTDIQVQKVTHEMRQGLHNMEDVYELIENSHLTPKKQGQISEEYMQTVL
# Procedure, shortened: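 Antagonist mode: compound-treated TSHR-expressing HEK293 cells were stimulated with 1.5 ng/mL TSH (final) in presence of Ro20-1724 for 30 min at RT. HTRF cAMP detection after 1 h; each compound tested at 15 concentrations, triplicate.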
# [8] = molecular target: Estrogen receptor beta (Homo sapiens) (UniProt Q92731); assay: qHTS assay to identify small molecule antagonists of the estrogen receptor beta (ER-beta) signaling pathway (AID 1259378; active means well fitted inhibition curve with a large enough effect in the signal ratio in the repeat runs, not every such curve was filed as active; the % refers to the signal ratio; further: potency means the concentration at half of the fitted maximal effect)
# Procedure, shortened: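 Antagonist mode: compounds added to beta-lactamase reporter HEK293T ER-beta-UAS cells stimulated with E2 (1nM final), 16 hr at 37C. LiveBLAzer B/G FRET substrate, 2 hours room temperature, fluorescence read-out.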
# [9] = qHTS assay to identify small molecule agonists or antagonists of the thyroid stimulating hormone receptor (TSHR) signaling pathway - wild type cell line counter screen (AID 1259384)
# Procedure, shortened: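 Counter screen in untransfected Hek293: compounds (15-point titration, triplicate) plus phosphodiesterase inhibitor Ro20-1724 added after 18 h plating; 30 min RT. Intracellular cAMP via competitive d2/cryptate immunoassay, 1 h incubation.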
# [10] = molecular target: Androgen receptor (Homo sapiens) (UniProt P10275); assay: qHTS assay to identify small molecule agonists of the androgen receptor (AR) signaling pathway in the presence of an antagonist (AID 1259381); further: nearly all actives have a fitted effect of over 15% in size
# Sequence of Androgen receptor (Homo sapiens) (P10275 whole entry, looked up): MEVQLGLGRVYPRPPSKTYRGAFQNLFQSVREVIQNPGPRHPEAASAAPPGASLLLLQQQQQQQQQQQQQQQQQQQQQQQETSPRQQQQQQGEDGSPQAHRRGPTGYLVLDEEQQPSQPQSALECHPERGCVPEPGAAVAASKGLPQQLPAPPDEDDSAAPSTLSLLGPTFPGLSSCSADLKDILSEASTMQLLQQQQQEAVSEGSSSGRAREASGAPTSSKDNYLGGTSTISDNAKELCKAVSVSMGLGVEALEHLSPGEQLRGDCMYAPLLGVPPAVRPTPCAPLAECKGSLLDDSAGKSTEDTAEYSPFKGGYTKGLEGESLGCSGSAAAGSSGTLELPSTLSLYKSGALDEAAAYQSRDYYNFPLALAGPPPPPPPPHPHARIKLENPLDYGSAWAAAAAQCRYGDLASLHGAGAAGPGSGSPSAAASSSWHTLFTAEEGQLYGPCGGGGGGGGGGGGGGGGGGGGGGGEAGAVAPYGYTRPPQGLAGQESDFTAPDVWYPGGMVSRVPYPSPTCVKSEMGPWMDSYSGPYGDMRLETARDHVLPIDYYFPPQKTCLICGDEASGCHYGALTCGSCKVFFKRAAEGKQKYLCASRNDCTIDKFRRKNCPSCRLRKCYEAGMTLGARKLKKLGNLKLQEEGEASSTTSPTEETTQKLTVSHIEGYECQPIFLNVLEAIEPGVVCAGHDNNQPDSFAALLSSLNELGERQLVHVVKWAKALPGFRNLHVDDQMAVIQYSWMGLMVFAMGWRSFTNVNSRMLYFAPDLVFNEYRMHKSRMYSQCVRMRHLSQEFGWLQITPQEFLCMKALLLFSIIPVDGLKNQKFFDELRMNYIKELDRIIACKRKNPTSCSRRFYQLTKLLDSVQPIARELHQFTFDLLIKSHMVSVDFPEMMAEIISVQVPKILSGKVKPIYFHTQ
# Procedure, shortened: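 Using human MDA-kb2 cells with an MMTV promoter–luciferase construct (AR and GR response elements), agonist activity is scored under 3.0uM nilutamide (final) co-treatment; 16hr incubation, 37C, luminescence readout via ONE-Glo.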
Structure (SMILES),Potency [1],Potency [2],Potency [3],Potency [4],Potency [5],Potency [6],Potency [7],Potency [8],outcome [9],Potency [10]
C[C@]12CC[C@@H]3c4ccc(O)cc4CC[C@H]3[C@@H]1CC[C@@H]2OC(=O)CCC1CCCC1,13.3 µM (active),2.2 nM (active) and 2.7 nM (active),inactive,61.1 µM (active) and 29.8 µM (active),inactive,4.9 nM (active) and 4.2 nM (active),inactive,–,–,–
FC(F)(F)c1ccccc1Cl,inactive,inactive,inactive,inactive,inactive,inactive,–,–,–,–
Cc1cccc(N(C)C(=S)Oc2ccc3c(c2)CCC3)c1,inactive,inactive,inactive,–,–,inactive,–,–,–,–
O=C1c2ccccc2C(=O)C1(O)O,15.4 µM (active),–,inactive,–,inactive,inactive,–,inactive,inactive,–
COc1ccc(OC(=O)N(CC(=O)O)Cc2ccc(OCCc3nc(-c4ccccc4)oc3C)cc2)cc1,inactive,–,inactive,16.8 µM (active),inactive,inactive,inactive,23.7 µM (active),–,–
c1csc(SSc2cccs2)c1,13.7 µM (active),inactive,–,13.7 µM (active),–,–,–,–,inactive,–
CCC1CO1 (stereo not given),inactive,–,inactive,inactive,–,–,inactive,inactive,inactive,–
O=Cc1c2ccccc2c(Cl)c2ccccc12,inactive,–,–,inactive,inactive,inactive,–,inactive,–,–
C=CC(=O)OCC1CC2CC1C1CCC(COC(=O)C=C)C21 (stereo not given),19.3 µM (active),inactive,inactive,–,inactive,–,–,–,inactive,–
CS(=O)(=O)c1ccc(-c2cn3ccccc3n2)cc1,33.5 µM (active),inactive,inactive,–,inactive,inactive,inactive,–,inactive,–
CCC(C)(C)OC,inactive,inactive,inactive,inactive,–,inactive,inactive,–,inactive,–
CCOc1cccc(-n2cc(C(=O)N3CCN(c4cc(C(=O)O)c5ccccc5c4)CC3)nc2-c2ccc(C)cc2)c1,inactive,inactive,inactive,14.7 µM (active),–,–,–,–,–,inactive
Oc1cc2c(cc1O)[C@H]1c3ccc(O)c(O)c3OC[C@@]1(O)C2,17.4 µM (active),inactive,61.9 µM (active),inactive,inactive,inactive,–,–,–,–
CCOC(=O)OC(C)OC(=O)[C@@H]1N2C(=O)[C@@H](NC(=O)[C@H](N)c3ccccc3)[C@H]2SC1(C)C (stereo not given in full),inactive,inactive,–,inactive,–,–,–,inactive,inactive,–
CCCCN(CCN(CCCC)C(=O)N1CCOCC1)C(=O)N1CCOCC1,13.3 µM (active),inactive,inactive,inactive,inactive,inactive,–,–,–,–
CCCCCCCCOc1ccc(C(=O)O)cc1,inactive,inactive,inactive,–,inactive,–,inactive,–,inactive,–
O=C=Nc1cccc(C(F)(F)F)c1,inactive,inactive,–,30.4 µM (active),inactive,inactive,inactive,–,inactive,–

Structure (SMILES),Potency [1],Potency [2],Potency [3],Potency [4],Potency [5],Potency [6],Potency [7],Potency [8],outcome [9],Potency [10]
CC1(CN2CCC(n3c(=O)[nH]c4ccccc43)CC2)OCc2ccccc2-n2cccc21 (stereo not given),23.7 µM (active),inactive,29.8 µM (active),23.7 µM (active),29.8 µM (active),inactive,inactive,–,inactive,–
Nc1nnc(-c2ccc([N+](=O)[O-])o2)o1,inactive,inactive,54.5 µM (active),–,inactive,inactive,inactive,–,inactive,–
NCCNCCO,inactive,–,inactive,inactive,inactive,inactive,inactive,inactive,inactive,–
c1cc(N(CC2CO2)CC2CO2)ccc1Cc1ccc(N(CC2CO2)CC2CO2)cc1 (stereo not given),15.4 µM (active),–,–,inactive,inactive,inactive,–,27.3 µM (active),inactive,–
CC(=O)OCCN(CCOC(C)=O)c1ccc(N=Nc2ccc([N+](=O)[O-])cc2C#N)cc1,30.6 µM (active),inactive,54.5 µM (active),–,inactive,–,–,–,inactive,–
CCC(OCCCOC)OC(C)=O (stereo not given),inactive,inactive,–,inactive,–,–,–,inactive,inactive,–
CCCCCC[C@@H](O)C/C=C\CCCCCCCC(=O)O,inactive,inactive,inactive,–,–,–,inactive,–,inactive,–
CC(=O)N/N=C/c1ccc([N+](=O)[O-])o1,26.6 µM (active),–,inactive,inactive,inactive,inactive,inactive,inactive,–,–
C[C@@H](O[C@H]1OCCN(Cc2n[nH]c(=O)[nH]2)[C@H]1c1ccc(F)cc1)c1cc(C(F)(F)F)cc(C(F)(F)F)c1,13.3 µM (active),inactive,–,26.6 µM (active),29.8 µM (active),–,–,–,inactive,inactive
O=C(O)CCC(=O)C(=O)O,inactive,inactive,inactive,inactive,inactive,inactive,inactive,–,–,–
CN1C(=O)c2ccccc2C1=O,43.3 µM (active),–,inactive,inactive,inactive,–,inactive,inactive,–,–
CC1(C)[C@H](C(=O)O)N2C(=O)C[C@H]2S1(=O)=O,inactive,–,–,inactive,–,inactive,–,11.9 µM (active),–,–
CC(C)=CCC1C(=O)N(c2ccccc2)N(c2ccccc2)C1=O,inactive,inactive,inactive,inactive,inactive,inactive,inactive,–,inactive,–
CN1CCCC(CC2c3ccccc3Sc3ccccc32)C1 (stereo not given),6.68 µM (active),–,–,18.8 µM (active),11.9 µM (active),inactive,–,13.3 µM (active),inactive,–
C=C/C(C)=C/C/C=C(\C)CCC=C(C)C,27.3 µM (active),inactive,inactive,–,–,inactive,inactive,–,inactive,–
CN1C[C@H](C(=O)N[C@]2(C)O[C@@]3(O)[C@@H]4CCCN4C(=O)[C@H](Cc4ccccc4)N3C2=O)C[C@@H]2c3cccc4[nH]cc(c34)C[C@H]21,inactive,inactive,–,–,–,inactive,11.9 µM (active),–,inactive,–
O=C(OC(=O)c1ccccc1)c1ccccc1,inactive,–,–,inactive,inactive,inactive,inactive,inactive,inactive,–
